# Screening data (PubChem)
# Only some compounds are listed: those with a hit (about 1.2% of all), similar ones and a draw of the others.
# Statin myotox sup = suppression of simvastatin myotoxicity | 0.78% of 330,000 active | AID 602340 | C2C12 myotubes + simvastatin, ATP luminescence, 48 h; scaled: DMSO 0, geranylgeraniol control 100 | rescue of ATP level, % at 7.49 µM;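 active means mean ATP rescue above about 67%, or every replicate alone reaching that limit, limit read from the data, passing the limit was not always enough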;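 further: myotubes were challenged with 10 µM simvastatin during compound exposure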
# miR122 inh = miR-122 inhibition in Huh7 cells; Huh7 miR-122 Renilla luciferase sensor, 48 h; neutral wells = 0, positive control = 100; AID 602342; activation (reporter increase), % at 12.5 µM; 0.3% of 340,000 active;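 active means mean replicate activation score at least 90 and every replicate individually at or above 90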;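 further: higher luciferase means less miR-122 activity so hits act as miR-122 inhibitors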
# PglD DTNB = inhibitors of Campylobacter jejuni PglD acetyltransferase; purified PglD enzyme, DTNB colorimetric CoA detection; inhibition, % at 12.5 µM; 0.098% of 360,000 active; in the data active means inhibition above about 16%, passing the limit was not always enough
# NSD2 HMT inh = inhibitors of human histone methyltransferase NSD2 | O96028 | NSD2 peptide methylation, AlphaScreen, 120 min | inhibition, % at 12.5 µM | 0.54% of 310,000 active; in the data active means inhibition above about 50%
# A number is an active result; 0 = inactive; - = no result given; [ ] = remark or other dose.
SMILES,Statin myotox sup,miR122 inh,PglD DTNB,NSD2 HMT inh
CC1C(=O)N(Cc2ccccc2F)c2ccccc2N1C(=O)c1c(F)cccc1F (configuration not stated),0,0,0,0
CNC(=O)C[C@H]1CC[C@@H]2[C@H](COc3ccc(NS(=O)(=O)c4cccc(F)c4)cc3C(=O)N2C)O1,0,0,0,-
CCOc1ccc(OCCCCN(C)C)cc1,90,0,0,0
O=C(NCc1cccnc1)Nc1cccc(NC(=O)NCc2cccnc2)c1,0,0,0,0
COc1cccc(C#Cc2cnc3c(c2)C(=O)N([C@H](C)CO)C[C@H](C)[C@@H](CN(C)C(C)=O)O3)c1,0,0,0,-
CNC[C@H]1OCCCC[C@H](C)Oc2ccc(NC(=O)NC3CCCCC3)cc2C(=O)N([C@@H](C)CO)C[C@@H]1C,0,0,0,-
COc1ccc(S(=O)(=O)NNC(=O)c2ccccc2-n2cccc2)cc1,112,0,0,0
NNC(=O)COc1cccc2cccnc12,122.0,0,0,0
C[C@@H]1CN([C@H](C)CO)C(=O)c2cccc(NC(=O)C3CC3)c2O[C@H]1CN(C)Cc1ccncc1,0,0,0,-
COc1ccc(C(C)C)cc1S(=O)(=O)NCc1ccccn1,-,0,0,0
CSCCC(NC(=O)c1ccco1)C(=O)NCC1CCCCC1 (configuration not stated),0,0,0,0
CC(C)(C)c1cc(C(=O)N/N=C/c2ccccn2)n[nH]1,-,-,0,0
CO[C@@H]1CC[C@@H]2CCN(C)C(=O)C[C@@H](c3ccccc3)CN(C)C(=O)c3cc(C#N)ccc3OC[C@@H]1O2,0,-,0,-
CCN1CCN(CC(O)COC(C)C)CC1 (configuration not stated),0,0,0,0
Cc1ccc2[nH]c(=O)c(NC(N)=S)nc2c1,101,0,0,0
CCn1c(CSc2nc3ccccc3[nH]2)n[nH]c1=S,100.5,0,0,0
COCCCN1C(=O)C(=O)/C(=C(/O)c2ccc(OC)cc2)C1c1cccc(OC)c1 (configuration not stated),125,0,-,0
C[C@@H]1CN([C@H](C)CO)C(=O)c2cc(NC(=O)c3ccncc3)ccc2O[C@H]1CN(C)C(=O)NC1CCCCC1,0,0,0,-
CCC(C)(C)NC(=O)C(c1cccn1C)N(C(=O)Cn1nnc2ccccc21)c1ccc(OC)cc1OC (configuration not stated),0,92,0,0
CCOc1cc(CNn2nnnc2N)ccc1OCC(=O)NC(C)(C)C,83,0,0,0
CNC[C@H]1Oc2ccc(NS(=O)(=O)c3ccc(C)cc3)cc2C(=O)N([C@@H](C)CO)C[C@H]1C,0,0,0,-
O=c1[nH]c(=S)c2[nH]c(=S)n(-c3ccccc3)c2[nH]1,99,0,0,0
O=C(C[C@H]1CC[C@H]2NC[C@H](O)COC[C@@H]2O1)NC1Cc2ccccc2C1,0,0,0,-
CC(=O)Nc1ccc(Nc2nnc(-c3ccc(C)c(S(=O)(=O)NCC4CCCO4)c3)c3ccccc23)cc1 (configuration not stated),0,0,0,0
CCC(CNc1cc(OC)cc2cccnc12)NC1CCCCC1 (configuration not stated),-,-,-,80
CC(=O)N(C)C[C@H]1Oc2cc(Br)ccc2S(=O)(=O)N([C@H](C)CO)C[C@H]1C,0,0,0,-
CCCCCCCNC(=O)C1(CC2CC(c3ccc(Cl)cc3)=NO2)CCN(C(=O)OC(C)(C)C)CC1 (configuration not stated),121,0,0,-
Cc1ccc(S(=O)(=O)Nc2ccc3c(c2)CC(=O)N([C@H](C)CO)C[C@H](C)[C@H](CN(C)Cc2ccc(C(=O)Nc4ccccc4N)cc2)O3)cc1,0,229[16.7 µM],0,-
Cn1c2c(c(=O)n(C)c1=O)C(CC(=O)Nc1ccccc1)C(=O)N2 (configuration not stated),133,0,0,0
CCCNC(=O)C[C@@H]1CC[C@H]2[C@H](COc3ccc(NC(=O)Nc4cccc(C)c4)cc3C(=O)N2C)O1,0,0,0,-
